Among the data in ChEMBL document CHEMBL1961873, “Compounds: GSK PKIS; Assays: Nanosyn kinase panel” (2012) are inhibition values, retold here.

As a reminder, the inhibition is the drop in the measured response relative to a control, in per cent.

Assay [1] deals with Tyrosine-protein kinase CSK (Homo sapiens) (UniProt P41240). Particulars: at 1 µM.
Assay [2] addresses T1, Discoidin domain-containing receptor 2 (Homo sapiens) (UniProt Q16832).
T1 sequence (whole entry): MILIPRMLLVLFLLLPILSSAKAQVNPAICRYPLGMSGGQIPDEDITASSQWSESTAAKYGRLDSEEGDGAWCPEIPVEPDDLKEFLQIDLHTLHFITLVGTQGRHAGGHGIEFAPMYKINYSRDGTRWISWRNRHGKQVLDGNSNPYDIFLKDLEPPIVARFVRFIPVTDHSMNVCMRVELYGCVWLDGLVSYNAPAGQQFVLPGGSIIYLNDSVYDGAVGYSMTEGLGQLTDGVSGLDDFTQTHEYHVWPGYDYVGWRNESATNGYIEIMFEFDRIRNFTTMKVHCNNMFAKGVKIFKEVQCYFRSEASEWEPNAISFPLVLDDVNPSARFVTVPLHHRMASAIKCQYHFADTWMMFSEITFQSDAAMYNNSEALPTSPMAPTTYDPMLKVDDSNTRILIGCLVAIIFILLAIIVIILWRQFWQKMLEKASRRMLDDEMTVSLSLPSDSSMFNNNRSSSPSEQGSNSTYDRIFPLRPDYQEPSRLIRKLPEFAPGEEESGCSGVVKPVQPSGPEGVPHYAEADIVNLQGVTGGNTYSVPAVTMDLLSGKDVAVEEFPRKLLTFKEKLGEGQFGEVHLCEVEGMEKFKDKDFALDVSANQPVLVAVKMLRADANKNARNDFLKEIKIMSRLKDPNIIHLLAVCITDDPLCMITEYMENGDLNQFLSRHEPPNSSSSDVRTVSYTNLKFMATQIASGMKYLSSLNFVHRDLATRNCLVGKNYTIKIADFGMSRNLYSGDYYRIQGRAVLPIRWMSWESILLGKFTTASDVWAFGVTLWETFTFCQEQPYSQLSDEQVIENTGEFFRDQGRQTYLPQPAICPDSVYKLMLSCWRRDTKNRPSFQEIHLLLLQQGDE
Particulars: at 0.1 µM.

Assay [3] concerns the target T1, Discoidin domain-containing receptor 2 (Homo sapiens). Particulars: at 1 µM.
In assay [4] the target is Epidermal growth factor receptor (Homo sapiens) (UniProt P00533). Particulars: at 0.1 µM.
The target is the same in assay [5]. Particulars: at 1 µM.
Assay [6] has as its system Epidermal growth factor receptor (Homo sapiens), P00533 [L858R]. Particulars: at 0.1 µM.
Assay [7] shares this test system. Particulars: at 1 µM.
Assay [8] relates to Epidermal growth factor receptor (Homo sapiens), P00533 [L861Q]. Particulars: at 0.1 µM.
For assay [9] the test system is unchanged. Particulars: at 1 µM.
For assay [10], the system named is Epidermal growth factor receptor (Homo sapiens), P00533 [T790M]. Particulars: at 0.1 µM.
Chain of Epidermal growth factor receptor (Homo sapiens), P00533 [T790M] (P00533 whole entry T790M): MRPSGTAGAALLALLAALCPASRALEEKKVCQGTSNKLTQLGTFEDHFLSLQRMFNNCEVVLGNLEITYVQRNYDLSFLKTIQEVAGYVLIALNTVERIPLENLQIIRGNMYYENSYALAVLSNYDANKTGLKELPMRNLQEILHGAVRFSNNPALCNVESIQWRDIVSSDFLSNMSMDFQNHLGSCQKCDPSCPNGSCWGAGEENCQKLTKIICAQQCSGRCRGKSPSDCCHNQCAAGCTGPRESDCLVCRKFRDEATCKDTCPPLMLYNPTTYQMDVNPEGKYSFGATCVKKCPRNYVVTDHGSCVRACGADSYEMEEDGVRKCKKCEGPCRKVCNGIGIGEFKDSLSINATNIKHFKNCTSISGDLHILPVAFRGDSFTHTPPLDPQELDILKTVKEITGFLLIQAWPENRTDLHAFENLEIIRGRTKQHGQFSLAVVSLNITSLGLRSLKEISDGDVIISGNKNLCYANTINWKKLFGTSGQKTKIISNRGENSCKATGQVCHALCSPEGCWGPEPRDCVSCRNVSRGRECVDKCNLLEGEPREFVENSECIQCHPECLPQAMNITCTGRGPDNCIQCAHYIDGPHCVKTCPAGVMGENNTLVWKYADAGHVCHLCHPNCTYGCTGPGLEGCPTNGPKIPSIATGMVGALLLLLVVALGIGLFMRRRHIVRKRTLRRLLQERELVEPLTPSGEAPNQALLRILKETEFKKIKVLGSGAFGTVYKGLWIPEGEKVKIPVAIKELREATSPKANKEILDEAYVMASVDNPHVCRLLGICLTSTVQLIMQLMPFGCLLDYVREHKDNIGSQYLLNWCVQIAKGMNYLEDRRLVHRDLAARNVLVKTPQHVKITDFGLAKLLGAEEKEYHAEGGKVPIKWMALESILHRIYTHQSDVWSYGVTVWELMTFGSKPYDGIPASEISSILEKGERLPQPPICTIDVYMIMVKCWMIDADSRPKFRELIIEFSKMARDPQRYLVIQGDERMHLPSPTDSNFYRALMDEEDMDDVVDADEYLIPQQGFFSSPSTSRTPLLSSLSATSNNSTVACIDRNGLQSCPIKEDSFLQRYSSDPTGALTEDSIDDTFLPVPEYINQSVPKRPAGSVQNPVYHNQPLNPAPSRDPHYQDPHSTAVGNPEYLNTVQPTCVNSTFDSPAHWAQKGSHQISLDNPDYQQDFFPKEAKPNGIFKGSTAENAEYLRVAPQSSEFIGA

Chain of Tyrosine-protein kinase CSK (Homo sapiens) (P41240 2-450 limits assumed): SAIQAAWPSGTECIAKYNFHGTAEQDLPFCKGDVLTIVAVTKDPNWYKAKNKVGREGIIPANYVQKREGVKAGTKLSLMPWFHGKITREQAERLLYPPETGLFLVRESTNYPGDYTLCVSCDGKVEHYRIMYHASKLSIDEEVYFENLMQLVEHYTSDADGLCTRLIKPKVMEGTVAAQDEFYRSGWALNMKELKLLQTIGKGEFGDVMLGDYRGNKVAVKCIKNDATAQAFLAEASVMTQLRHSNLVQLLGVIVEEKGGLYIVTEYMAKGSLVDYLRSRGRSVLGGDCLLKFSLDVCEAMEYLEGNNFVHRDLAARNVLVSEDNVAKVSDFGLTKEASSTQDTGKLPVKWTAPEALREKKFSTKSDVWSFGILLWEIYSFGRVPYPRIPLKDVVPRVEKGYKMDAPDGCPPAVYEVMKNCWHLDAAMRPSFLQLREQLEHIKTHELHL
Chain of Epidermal growth factor receptor (Homo sapiens) (P00533 whole entry): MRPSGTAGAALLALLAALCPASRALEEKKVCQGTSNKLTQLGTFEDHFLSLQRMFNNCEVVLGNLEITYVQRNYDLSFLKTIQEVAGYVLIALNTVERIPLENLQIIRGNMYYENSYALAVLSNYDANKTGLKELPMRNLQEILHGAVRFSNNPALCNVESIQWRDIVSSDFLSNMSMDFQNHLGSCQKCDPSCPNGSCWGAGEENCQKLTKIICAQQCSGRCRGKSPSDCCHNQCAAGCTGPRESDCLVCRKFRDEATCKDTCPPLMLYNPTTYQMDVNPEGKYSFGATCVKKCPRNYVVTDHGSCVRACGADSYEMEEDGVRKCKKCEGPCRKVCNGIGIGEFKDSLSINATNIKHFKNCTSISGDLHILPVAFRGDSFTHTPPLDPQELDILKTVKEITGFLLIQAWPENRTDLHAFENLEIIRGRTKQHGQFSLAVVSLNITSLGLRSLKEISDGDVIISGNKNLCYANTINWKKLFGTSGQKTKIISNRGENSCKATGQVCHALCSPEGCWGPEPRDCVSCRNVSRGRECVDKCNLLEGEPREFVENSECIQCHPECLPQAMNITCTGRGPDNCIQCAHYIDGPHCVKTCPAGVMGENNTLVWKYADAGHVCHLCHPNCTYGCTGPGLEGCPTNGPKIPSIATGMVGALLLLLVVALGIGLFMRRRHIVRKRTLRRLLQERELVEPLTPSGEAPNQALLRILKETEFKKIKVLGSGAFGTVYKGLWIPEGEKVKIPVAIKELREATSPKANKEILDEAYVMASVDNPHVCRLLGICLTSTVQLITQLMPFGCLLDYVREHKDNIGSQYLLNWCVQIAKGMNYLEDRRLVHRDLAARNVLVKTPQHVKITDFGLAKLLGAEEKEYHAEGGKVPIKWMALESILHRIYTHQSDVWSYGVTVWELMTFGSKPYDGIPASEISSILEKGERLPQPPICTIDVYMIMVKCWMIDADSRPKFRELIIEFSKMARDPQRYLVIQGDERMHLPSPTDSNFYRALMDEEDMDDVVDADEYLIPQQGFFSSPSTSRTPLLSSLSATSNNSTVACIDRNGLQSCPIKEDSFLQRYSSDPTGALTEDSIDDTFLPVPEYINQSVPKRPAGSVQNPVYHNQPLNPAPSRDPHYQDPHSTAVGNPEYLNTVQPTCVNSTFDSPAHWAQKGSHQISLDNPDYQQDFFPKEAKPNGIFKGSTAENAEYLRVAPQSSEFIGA
Chain of Epidermal growth factor receptor (Homo sapiens), P00533 [L861Q] (P00533 whole entry L861Q): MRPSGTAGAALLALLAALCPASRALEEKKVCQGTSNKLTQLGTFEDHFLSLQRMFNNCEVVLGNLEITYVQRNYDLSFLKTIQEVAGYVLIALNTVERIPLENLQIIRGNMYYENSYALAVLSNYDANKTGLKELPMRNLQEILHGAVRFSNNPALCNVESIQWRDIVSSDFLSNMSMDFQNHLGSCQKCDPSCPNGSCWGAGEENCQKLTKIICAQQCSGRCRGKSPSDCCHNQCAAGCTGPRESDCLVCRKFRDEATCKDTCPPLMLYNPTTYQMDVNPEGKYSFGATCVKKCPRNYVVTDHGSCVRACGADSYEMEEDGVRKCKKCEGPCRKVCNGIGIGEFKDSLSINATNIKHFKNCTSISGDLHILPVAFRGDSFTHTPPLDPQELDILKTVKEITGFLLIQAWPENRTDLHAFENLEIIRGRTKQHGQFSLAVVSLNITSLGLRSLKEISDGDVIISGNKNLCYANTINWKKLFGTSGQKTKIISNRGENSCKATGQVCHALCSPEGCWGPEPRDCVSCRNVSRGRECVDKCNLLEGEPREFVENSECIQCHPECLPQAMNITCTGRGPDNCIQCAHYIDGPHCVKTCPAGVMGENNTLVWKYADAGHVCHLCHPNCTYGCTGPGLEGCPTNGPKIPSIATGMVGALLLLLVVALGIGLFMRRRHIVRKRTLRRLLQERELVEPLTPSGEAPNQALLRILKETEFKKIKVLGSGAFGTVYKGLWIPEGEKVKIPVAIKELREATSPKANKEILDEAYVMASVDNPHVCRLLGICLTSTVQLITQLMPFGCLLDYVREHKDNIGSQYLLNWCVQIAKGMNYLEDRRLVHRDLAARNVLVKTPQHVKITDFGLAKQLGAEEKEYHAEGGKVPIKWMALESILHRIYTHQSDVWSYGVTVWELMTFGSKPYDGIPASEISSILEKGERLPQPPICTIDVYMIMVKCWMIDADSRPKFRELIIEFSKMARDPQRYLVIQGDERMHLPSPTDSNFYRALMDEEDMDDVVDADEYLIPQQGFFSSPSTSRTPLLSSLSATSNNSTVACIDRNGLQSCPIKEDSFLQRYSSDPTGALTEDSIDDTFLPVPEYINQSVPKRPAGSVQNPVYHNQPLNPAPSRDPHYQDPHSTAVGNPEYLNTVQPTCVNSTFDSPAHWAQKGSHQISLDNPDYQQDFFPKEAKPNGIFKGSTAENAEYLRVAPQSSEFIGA

Consider `CC(C)c1ccc2c(c1)NC(=O)/C2=N/Nc1ccc(S(N)(=O)=O)cc1`, for which the inhibition in [1] is 0.99%; in assay [2], 0.55%; in [3], 0.19%; in [4], 1.14%; in assay [5] it was 2.18%; in [6], -0.18%. Further, the inhibition in assay [7] is -0.39%; in assay [8], -0.48%; in assay [9], -2.09%; in assay [10], -1.03%.

As to `CCCN1CCCC(c2ccc(Nc3nc(Nc4cc(F)ccc4C(N)=O)c4cc[nH]c4n3)c(OC)c2)C1` (centres undefined), the inhibition in assay [1] was 4.58%; in assay [2] it was 2.62%; in assay [3], 4.82%; in assay [4] it was 7.23%; in assay [5], 38%; in assay [6], 9.57%. Moreover, the inhibition in assay [7] was 37.5%; in assay [8], 7.28%; in assay [9] it was 28.4%; in [10], 32%.

As to `Cc1ccc2c(-c3ccnc(Nc4cccc(C(F)(F)F)c4)n3)c(-c3ccccc3)nn2n1`, the inhibition in assay [1] was 11.4%; in assay [2], 6.32%; in assay [3], 47.4%; in assay [4], 28.9%; in [5] it was 70.3%; in assay [6], 82.3%. Also, the inhibition turned out to be 94.8% in assay [7], 48.2% in assay [8], 88.2% in [9] and 10.9% in assay [10].

For `Oc1cccc(-c2nc(-c3ccccc3)[nH]c2-c2ccncc2)c1`, the inhibition in [1] was found to be 16.5%; in assay [2] it was 2.82%; in [3] it was 10.9%; in assay [4], 2.76%; in [5], 4.4%; in assay [6], 6.31%. In addition, the inhibition in assay [7] was determined as 19.7%; in assay [8] it was 4.74%; in assay [9], 8.26%; in assay [10], 1.84%.

As to `CN1CCN(C(=O)c2ccc(NC(=O)Nc3ccc(N(C)c4ccnc(Nc5ccc(CS(C)(=O)=O)cc5)n4)cc3)cc2)CC1`, the inhibition in assay [1] was 12.6%; in assay [2], 66%; in [3], 85%; in assay [4], 4.52%; in assay [5] it was 7%; in [6] it was -3.46%. The inhibition in [7] was 2.15%; in [8] it was 1.12%; in assay [9] it was 4.44%; in [10], -0.46%.

Take `c1ccc(Cc2nc3ccc(Nc4ncnc5ccccc45)cc3[nH]2)cc1`: the inhibition in [1] stood at 30.9%; in assay [2] it was 0.85%; in [3], 1.06%; in assay [4] it was 24.3%; in assay [5], 67.2%; in assay [6], 2.32%. The inhibition worked out at 11.3% in [7], 12% in assay [8], 22.2% in assay [9] and 2.05% in assay [10].

With `CCS(=O)(=O)c1ccc(OC)c(Nc2nccc(N(C)c3ccc4c(C)n[nH]c4c3)n2)c1`, the inhibition in assay [1] is 15.2%; in assay [2], -0.23%; in assay [3] it was -2.28%; in assay [4] it was 7.37%; in assay [5], 35.2%; in assay [6] it was 7.56%. The inhibition in assay [7] worked out at 43.1%; in assay [8] it was 7.97%; in assay [9] it was 31.4%; in [10] it was 4.42%.

As to `[O-][S+]1CCN(Cc2ccc(-c3ccc4ncnc(Nc5ccc(OCc6ccccc6)c(Cl)c5)c4c3)o2)CC1`, the figures for the inhibition in [1], in [2] and in [3] were 1.54%, 0.28% and 1.54%, respectively.

In the case of `CN(C)C(=O)O[C@H]1CN[C@H](C#Cc2cc3ncnc(Nc4ccc(OCc5cccc(F)c5)c(Cl)c4)c3s2)C1`, the results for the inhibition in assay [1], in [2] and in assay [3] were 2.76%, 1.62% and 1.98%, respectively.

`COc1cc(/C=N/Nc2ncnc3c2cnn3C(C)C)ccc1O`: the inhibition in assay [1] is -1.57%; in [2] it was -0.03%; in [3] it was -1.45%; in [4], 6.39%; in [5], 9.9%; in assay [6] it was 3.23%. Moreover, the inhibition in assay [7] came to 12.2%; in assay [8], 2.56%; in [9], 3.26%; in [10], 0.17%.

For the compound `C[C@@H](Oc1cc(-n2cnc3ccc(OC[C@@H](O)CO)cc32)sc1C(N)=O)c1ccccc1Cl`, the inhibition was -0.52% in assay [1]; 0.32% in assay [2]; 0.79% in assay [3]; -0.06% in assay [4]; 2.04% in assay [5]; -2.48% in [6]. Besides, the inhibition in [7] is 1.14%; in [8] it was -1.31%; in assay [9] it was -2.45%; in [10] it was -3.45%.

In the case of `O=C1Nc2ccccc2/C1=C/Nc1ccc2[nH]c(=O)[nH]c2c1`, the inhibition turned out to be 9.18% in [1]; 5.46% in assay [2]; 8.62% in [3]; 4.63% in [4]; 7.94% in assay [5]; 3.53% in [6]. Further, the inhibition in [7] stood at 6.79%; in assay [8], 4.1%; in assay [9] it was 6.47%; in [10] it was 3.08%.

On to `CN(C)C(=O)O[C@@H]1CN[C@@H](C#Cc2cc3ncnc(Nc4ccc(OCc5cccc(F)c5)c(Cl)c4)c3s2)C1`, for which the inhibition is -1.42% in [1], 1.79% in [2] and 3.36% in [3].

Regarding `N#Cc1c(NC(=O)c2ccccc2F)sc2c1CCCC2`, the inhibition is -5.02% in assay [1]; -1.61% in assay [2]; -1.14% in [3]; 2.1% in assay [4]; 4% in [5]; 1.21% in assay [6]. The inhibition is 3.66% in assay [7], -0.67% in [8], -1.19% in assay [9] and -2.41% in assay [10].

Turning to `CCn1c(-c2nonc2N)nc2c(C#CC(C)(C)O)nc(OCCNC)cc21`, the inhibition worked out at 5.91% in [1]; 1.73% in assay [2]; 2.04% in assay [3]; 0.82% in assay [4]; 0.07% in assay [5]; 1.22% in assay [6]. Also, the inhibition in assay [7] is 3.32%; in assay [8] it was 1.91%; in [9], 2.32%; in assay [10] it was 1.88%.

Regarding `O=S(=O)(CCOCc1ccc(-c2ccc3ncnc(Nc4ccc(OCc5cccc(F)c5)c(Cl)c4)c3c2)o1)c1ccccc1`, the inhibition in assay [1] was determined as 1.36%; in [2], 1.97%; in [3], 3.8%; in assay [4], 71.9%; in assay [5], 84.7%; in assay [6] it was 25.1%. The inhibition in assay [7] was 77.3%; in assay [8], 33.8%; in assay [9] it was 68.4%; in assay [10] it was -0.58%.

`Nc1ccc(C#Cc2cncnc2Nc2ccc(OCc3cccc(F)c3)c(Cl)c2)cc1`: the inhibition in assay [1] was 4.88%; in assay [2], 1.32%; in [3], 0.65%; in assay [4], 45.5%; in assay [5], 82.8%; in assay [6], 5.98%. Moreover, the inhibition amounted to 35.2% in assay [7], 23.1% in assay [8], 37.2% in assay [9] and 2.51% in [10].

For `CN(C)CCCn1c(-c2nonc2N)nc2cnccc21`, the inhibition in [1] was 1.67%; in assay [2] it was 1.29%; in assay [3] it was 1.57%; in assay [4], 9.72%; in assay [5], 10.6%; in assay [6], 3.98%. The inhibition in assay [7] was 0.96%; in assay [8], 3.25%; in assay [9], 1.62%; in assay [10] it was 2.09%.
